Efflux pump mplx = antifungal efflux pump inhibition, Nile Red retention. S. cerevisiae Candida pump triplex. inhibition, % at 10 µM. actives 0.44% (n = 330,000). AID 485275;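 active = plate passing quality check with inhibition over a set limit, or well fluorescence over plate mean plus 4 SD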;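 note: Nile Red retained in pooled yeast measured as flow cytometry median fluorescence; 0% = buffer negative control and 100% = Enniatin B positive control; higher means more Nile Red kept so more efflux inhibition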
MEP2-GFP yeast = yeast TOR pathway MEP2-GFP modulation; S. cerevisiae MEP2-GFP strain, flow cytometry GFP, 3 h; 100% = DMSO control level; GFP response vs DMSO, % at 10 µM; actives 0.51% (n = 330,000);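 active = GFP response versus DMSO above a set limit, roughly screen mean plus 3 SD, cut at about 180% in these data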;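 note: median GFP fluorescence of the barcode-gated MEP2-GFP cells per well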
AGP1-GFP MLPCN = modulators of TOR pathway AGP1-GFP in S. cerevisiae; S. cerevisiae AGP1-GFP multiplex flow cytometry, 3 h; GFP as percent of DMSO wells; GFP response vs DMSO, % at 10 µM; actives 0.02% (n = 320,000); AID 2066;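 active = GFP response relative to DMSO above a set limit, near screen average plus 3 SD, cut at about 150% in these data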;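 note: median GFP channel fluorescence of the gated AGP1 strain per well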
RPL19A TOR yeast = yeast TOR pathway RPL19A-GFP modulation. S. cerevisiae RPL19A-GFP strain, flow cytometry, 3 h; hits give low values. AID 2025. percent response vs DMSO, % at 10 µM. actives 0.3% (n = 330,000);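 active = percent response vs DMSO below 50%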;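 note: median channel GFP fluorescence of the barcoded RPL19A-GFP strain; ratio of sample median GFP to plate DMSO average so 100% = DMSO; lower means less RPL19A-GFP as with rapamycin TOR inhibition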
LAP4-GFP MLPCN = yeast TOR pathway LAP4-GFP modulation | actives 0.34% (n = 320,000) | AID 2023 | S. cerevisiae LAP4-GFP multiplex, flow cytometry GFP, 3 h; median GFP as percent of DMSO wells | GFP response vs DMSO, % at 10 µM;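 active = GFP response vs DMSO above a set limit, about the screen mean plus 3 SD, cut at about 150% in these data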
CIT2 TOR yeast = alters CIT2-GFP fluorescence in TOR pathway yeast screen. S. cerevisiae CIT2-GFP strain, flow cytometry, 3 h; 100 means same as DMSO wells. GFP response vs DMSO, % at 10 µM. actives 0.065% (n = 320,000). AID 2029;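 active = GFP response relative to DMSO above a set limit, near the screen mean plus 3 SD, cut at about 150% in these data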;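 note: ratio of well median GFP fluorescence to mean of DMSO wells on the plate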
LAP4 cherry2 = reconfirmed LAP4-GFP TOR pathway modulator in yeast; GFP response vs DMSO, % at 10 µM; S. cerevisiae LAP4-GFP strain, flow cytometry GFP, 3 h; actives 20% (n = 590); shares compounds with LAP4-GFP MLPCN; AID 2621;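 active = GFP signal as percent of the solvent control above about 150%, meaning raised reporter expression, limit read from the data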;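 note: ratio of well median GFP fluorescence to plate DMSO mean so 100% = DMSO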
MEP2-GFP pick2 = second confirmation of modulators of TOR reporter MEP2-GFP in yeast. shares compounds with LAP4-GFP MLPCN. S. cerevisiae MEP2-GFP strain, flow cytometry GFP, 3 h. actives 10% (n = 590). GFP response vs DMSO, % at 10 µM;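 active = GFP signal above 150% of the solvent control wells, that is a rise of more than half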;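 note: median channel GFP fluorescence of all gated yeast cells per well; ratio of median GFP to plate DMSO average so 100% = DMSO level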
RPL19A GFP CP2 = reconfirmed modulator of RPL19A-GFP TOR reporter in yeast | shares compounds with LAP4-GFP MLPCN | S. cerevisiae RPL19A-GFP strain, flow cytometry GFP, 3 h; hits give low values; 100% means same as DMSO wells | GFP response vs DMSO, % at 10 µM | actives 3% (n = 590) | AID 2623;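 active = under 65% GFP response relative to DMSO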;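 note: median GFP channel fluorescence per well over the all cells gate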
CIT2 GFP CP2 = reconfirmed modulator of CIT2-GFP TOR reporter in yeast. actives 8% (n = 590). S. cerevisiae CIT2-GFP strain, flow cytometry GFP, 3 h; DMSO control wells read 100%. GFP response vs DMSO, % at 10 µM. shares compounds with LAP4-GFP MLPCN;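 active = GFP response vs DMSO above about 150%, limit read from the data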;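 note: median green fluorescence per well over all gated yeast cells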
AGP1-GFP pick2 = yeast AGP1-GFP TOR reporter modulation, second cherry pick; S. cerevisiae AGP1-GFP strain, flow cytometry GFP, 3 h; 590 tested, under 10 active; AID 2643; percent response vs DMSO, % at 10 µM; shares compounds with LAP4-GFP MLPCN;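 active = over 150 percent of DMSO response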;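 note: median GFP channel fluorescence over all cells without mother daughter split; sample median GFP divided by mean DMSO control so 100% equals DMSO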
Yeast autofluor = counter-screen for compound autofluorescence in yeast s288c cells; shares compounds with LAP4-GFP MLPCN; S. cerevisiae s288c, 520 nm autofluorescence, flow cytometry, 3 h; hits give high values; zero means same as solvent-only cells; fluorescence change (kMESF span) at 33 µM; 610 tested, under 10 active; AID 2757;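 active = fluorescence span over the dose series, or activity score, above about 33, limit read from the data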
Yeast cmpd fluor = counter-screen for efflux pump inhibitors: compound fluorescence. shares compounds with Efflux pump mplx. S. cerevisiae AD/pABC3, flow cytometry. fluorescence ratio to DMSO, % at 10 µM. actives 4% (n = 1,700). AID 588517;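 active = fluorescence ratio to DMSO above its plate's cutoff, the plate mean ratio plus 5 SD, cut at about 210% in these data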;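 note: unstained yeast with no Nile Red so the signal is compound autofluorescence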
CaMdr1 efflux inh = blocks the Candida albicans Mdr1 efflux pump in yeast; S. cerevisiae AD/CaMDR1, Nile Red efflux, flow cytometry; inhibition, % at 10 µM; shares compounds with Efflux pump mplx; AID 588518; actives 1% (n = 1,700); in the data active = inhibition above about 26%;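 note: 0% = DMSO vehicle and 100% = reference inhibitor; higher means more Nile Red retained so more efflux inhibition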
Cdr2 pump inh = inhibitors of Candida albicans Cdr2 efflux pump; S. cerevisiae AD/CaCDR2, Nile Red retention, flow cytometry; shares compounds with Efflux pump mplx; actives 4% (n = 1,700); Nile Red retention ratio vs DMSO, % at 10 µM; AID 588520; in the data active = Nile Red retention ratio vs DMSO above about 190%;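 note: higher ratio means more blocking of Cdr2 efflux of the dye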
CaCdr1 efflux inh = Candida Cdr1 efflux pump inhibition; AID 588522; S. cerevisiae AD/CaCDR1, Nile Red efflux, flow cytometry; actives 1% (n = 1,700); shares compounds with Efflux pump mplx; inhibition, % at 10 µM;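 active = inhibition above the screen-wide mean plus twice its standard deviation, cut at about 32% in these data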
An asterisk follows results filed as active; i = inactive; . = not tested or not shown; + = active, no number; [ ] = another dose, or the depositor's remark. Most compounds without a hit are left out; they make up all but 1.3% or so of the library.

SMILES	Efflux pump mplx	MEP2-GFP yeast	AGP1-GFP MLPCN	RPL19A TOR yeast	LAP4-GFP MLPCN	CIT2 TOR yeast	Yeast cmpd fluor	CaMdr1 efflux inh	Cdr2 pump inh	CaCdr1 efflux inh	others
CC(C)(C)c1cc(C(c2cccnc2)N2CCN(CCO)CC2)cc(C(C)(C)C)c1O (configuration not stated)	0.4*	99	83	89	161*	95	90	0	87	0	Yeast autofluor=24
CC(=O)N1CCN(C(=O)c2ccc(NS(=O)(=O)c3ccc4c(c3)OCCO4)cc2)CC1	0	99	100	97	100	92	.	.	.	.
COc1ccc(CC(=O)Nc2c(C(=O)N3CCN(c4ccccc4)CC3)oc3ccccc23)cc1OC	0	100	110	110	98	105	.	.	.	.
Cc1ccc(-n2c(Cc3cccs3)nnc2SCC(=O)Nc2ccc(F)c(F)c2)cc1	0	109	117	.	112	123	100	0	95	0
Cc1cnc(C(=O)NC2CC(C)(C)Cc3c2cnn3-c2ccccc2)cn1 (configuration not stated)	1	89	93	93	89	91	98	0	107	0
CC(C)Oc1ccc(-c2cc(C(=O)NCCN3CCOCC3)c3ccccc3n2)cc1	0	109	104	100	97	109	96	0	103	0
Cc1cc(N2CCN(S(=O)(=O)c3ccc(Br)cc3)CC2)n2ncnc2n1	0	142	28	50	85	84	.	.	.	.	LAP4 cherry2=103;MEP2-GFP pick2=108;RPL19A GFP CP2=98;CIT2 GFP CP2=103;AGP1-GFP pick2=96
Cc1ccc(OC2CCN(C(=O)C3CCC(=O)N(C4CC4)C3)CC2)cc1 (configuration not stated)	0	77	92	93	79	87	.	.	.	.
Cc1onc(-c2ccccc2)c1C(=O)OCC(=O)Nc1ccc(OC(F)(F)F)cc1	0	92	83	90	96	90	.	.	.	.
COc1ccc(C2OC34CCCCC3C(C#N)(C#N)C2(C#N)C(=N)O4)cc1 (configuration not stated)	0	139	32	63	93	80	.	.	.	.	LAP4 cherry2=94;MEP2-GFP pick2=96;RPL19A GFP CP2=100;CIT2 GFP CP2=106;AGP1-GFP pick2=96
CC(=O)C(Cl)C(=O)Nc1ccccc1 (configuration not stated)	.	.	.	.	.	.	.	.	.	.	LAP4 cherry2=120;MEP2-GFP pick2=121;RPL19A GFP CP2=103;CIT2 GFP CP2=123;AGP1-GFP pick2=112
Cc1cc(=O)n2c3c(sc2n1)C(=O)N(Cc1ccccc1)C3=O	0	87	79	88	194*	69	.	.	.	.	Yeast autofluor=1
CC(C)(C)C(=O)CSc1ncccn1	0.6*	104	97	99	111	93	95	0	93	0
O=C(c1cc2nc(-c3cccs3)cc(C(F)(F)F)n2n1)N1CCCc2ccccc21	0.7*	85	92	92	84	90	90	0	83	0
CCC(C)(C)C1CCC2(CC1)NC(=O)N(CC(=O)NCCc1c[nH]c3ccccc13)C2=O (configuration not stated)	0	112	104	104	106	105	.	.	.	.
O=C(COc1ccccc1F)Nc1nnc(C2CCCC2)s1	0	107	114	106	123	101	.	.	.	.
CCN(CC)C1=CC2=CC(=C(C#N)C#N)CCC2CC1 (configuration not stated)	3.4*	297*[may fluoresce green]	123	140	197*[may fluoresce green]	310*[may fluoresce green]	155	1	225*	1	LAP4 cherry2=354*;MEP2-GFP pick2=470*;RPL19A GFP CP2=128;CIT2 GFP CP2=434*;AGP1-GFP pick2=120
CN(Cc1ccccc1F)C(=O)c1ccc2c(=O)n3c(nc2c1)CCC3	0	94	99	97	91	96	.	.	.	.
CC(=O)N(\C=C/C=C/C=C1\Sc2ccccc2C1=O)c1ccccc1	5.7*	283*	105	113	167*	200*	297*	0	149	0	Yeast autofluor=10
CSc1ccc(NC(=O)N2CCC(C(=O)c3ccc(F)cc3)CC2)cc1	0	84	95	98	100	99	.	.	.	.
O=C(O)c1ccn2c(C(=O)c3ccccc3)c(-c3ccccc3)cc2c1	0	90	97	99	156*	94	.	.	.	.	Yeast autofluor=0.51
Cc1ccc(S(=O)(=O)N(CC(=O)Nc2ccccc2C(=O)O)c2ccccc2C)cc1	0	102	107	100	105	99	.	.	.	.
Cc1ccsc1C1CC(=O)Nc2ccccc2S1 (configuration not stated)	0	101	108	100	104	90	94	0	102	0
